Results as given in PubChem BioAssay AID1508600 (Functional Genomics Laboratory (NCATS/FGL), 2020).
Screen size: about 53,000 sequences; about 3,700 (7%) were called active.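 How the source made its calls: active means gene knockdowns whose robust z-score for IL-1 alpha signal is at least 2 or at most -2, so actives lie on both sides; inactive means the rest.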 Only a selection was taken, and actives are over-represented in it overall.

Test: Components of the Cytosolic LPS Sensing Pathway: Gene Identification via Genome-wide siRNA Screen;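 further: robust z of the log signal after scaling to non-targeting control siRNA wells of the plate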
Settings: RAW264.7 macrophages, IL-1a HTRF, actives lie on both sides, screened at 100 nM (by protocol), cells primed 5 h with Pam3CSK4 first
Summary of the method: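 Supernatant IL-1a by HTRF from RAW264.7 cells primed with Pam3CSK4 (5 hours) and transfected with LipidA (24 hour) after 48h siRNA knockdown at 100 nM; cell viability checked with CellTiter-Glo.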

z-score, active:
GGACAAGUCGAAGAGUGAGTT against Ing1 -2.26
GGUCUUCAUCUGUCCAACUTT against Tmlhe -2.09
GGCCUUCAUGGAUUAUACCTT against Serpinb9 2.09
GGAAAUGUUUAUCACGGUUTT against Scube2 2.05
GGCAGUUUCUUCUUCCAAATT against H1f1 2.89
AGUGCUCAUUAACUGUCGCTT against Snrpd2 -2.75
GGAGCAAGAUGAAGAAGAGTT against Ticam2 -2.26
GGACAAACGGGAAAAGAAGTT against Sprr2d -2.04
GCUCAGUUUAUACCAAAAUTT against Api5 -2.31
CGAAAUCCUAGUUUCGUCCTT against Spns1 3.29
GGUCUUGGCACAAUUACAUTT against Actl6a -2.07
GGAUGAUUCUGGGUUACAGTT against Pwwp3a -2.26
GGGUAACAGAUGAAGGGUCTT against Synpo2l 2.48
GGGUCCUUUUUAGCUGUAGTT against Vdac1 3.83
GGCCUGAACUUUUUAUUGATT against Olfr533 -2.19
CCCAGAAGGAUCUGCUCUUTT against Defa20 -2.17
CACGACCUAGGUGUGACCATT against Arrdc2 -2.31
GUAUUUUACACUCUUGUGGTT against Olfr898 -2.31
GGAAAUACAGAACACAAGCTT against Plekhm3 2.04
GAACUCUCUCUUCAUCUGGTT against Cd300ld3 2.18
GGAAAUGUAGUGAAGGGUGTT against Ndfip2 2.03
CCCAUGCUAUCAAUCAUUUTT against Olfr308 2.51

z-score, inactive:
GCUGGUGAGUCACUGAUGATT against Med22 1.32
GGCUAGGUAAUCACUGGGUTT against Fate1 0.987
GGAGAGCUGCAUCAAAAAGTT against Prdm16 0.545
GGACUUGAAACUUCUGGAUTT against Nudt16 0.453
GGCACAUGAUCCUUAAUUUTT against Pfkfb3 0.0397
CCAGAAUGUAAAACAACCGTT against Zfp365 0.588
GGGUUAGCAACUUCAAAUATT against Zmynd19 0.996
GGUGAACUGUAAUGGCUUCTT against Smyd2 -0.209
GGACAGGUGAAGAUAAGUATT against Mug2 -0.704
GGAGAAAUACAACUGAAAATT against Pcdhb7 -0.0269
GCUCCAGAAUAUAUUGUUCTT against Arfgap3 1.39
GGACUUCAGCAACUAUAGUTT against Ggt7 -0.631
GGAACCUAACAGAGAAACATT against Prpsap2 -0.166
CCGAGGACUAUUUGAAACGTT against Mrtfa -1.46
GCUUUUCAUACCUGUUUCCTT against 9930111J21Rik2 -0.227
GGACACCUACCAAAAGUUATT against Cd9 0.432
GGUUAUGUGUUCCAUAGAUTT against Pcdhb13 0.248
GGAUACAGCAGUACAAAUGTT against Ces2c -0.135
GCCGUUUAUUCAUUGCACUTT against Cdc123 1.21
CAUGAACGUGGGUAAAACGTT against Rab20 -0.878
CCUGAAGCCUCAAUACACATT against Ugt1a1 0.967
GGACCCUCUAGAUGACCAATT against Trem2 -1.09
CCUUAGGAUUUGAACGCGUTT against Cutc -0.554
GGUUCUUAAUGCAUUCCCGTT against Cyp2d9 -0.786
CCACUUCUUUCCAUGAACUTT against Slc6a4 0.7
CCUGCAUCGUACGCUACUUTT against Pcgf2 -1.83
GCUACAGGUCAAUGUCGUGTT against Tcte2 -1.61
GGGACUGGAUUUCUGUAUUTT against Derl1 -0.694
GGCAUUUGCACAGUUUAUGTT against Upp2 -1.42
GGAAAAUUCCAGAAACCAUTT against Mettl8 0.608
GGUAUGGAUGCUUGAGAAATT against Ccdc77 -1.15
CCCUCAUGUUUAGCGAGCATT against Kcnj3 0.644
CCACCACCAUCUAAAUAUATT against Ckap2l -1.62
GGUUACAUAUCAGUUGAAATT against Slc35a3 0.032
GCAAGUGAAAUCCAAACAGTT against Nabp1 -1.54
GCAAAGACGAAAUGCCGAGTT against Ttc32 -0.23
CCUAUGUCACUAAGGCACGTT against Nudt13 0.482
GGGAAGAAAGACUCAAACUTT against Dcdc2a 0.919
CCUUUGGAAUUUCUAAUACTT against Stil -0.286
GGUCAAGACGGUCUACCGATT against Rab3d -0.571
GGCUUUCAGUUAUUUGACATT against Zfp709 -0.636
GCCGAUAGCAUAGACAGUGTT against Kansl2 0.6
GGAAGAAAGUGAAGAAGAGTT against Cdr1os -0.387
GGAAGUGAGAAGAUGGAUATT against Fam163b 0.93
CCAUACACAUGUAAUUCUCTT against Zmat3 -0.159
GGACUACUUCCCAAGAAUUTT against Gle1 0.365
GCUUCCUUCUUCUUGUCCATT against Vmn1r42 -0.475
GGACCUAAAGUUUCUCUCATT against Ccnc -0.2
GGCUGUCAUCCAAGAACUUTT against Mtcp1 0.176
CGAGUGUUUGGACAACAAUTT against Ldlr 0.391
GGAUGACGUAAUUGACGGCTT against Cyp19a1 0.0212
CCGAUUAGAAAAGACCAAATT against Ccdc25 0.727
GGACUUUCACAGACCACUUTT against Rgma 0.999
UCUUUGGCAACACUACCAUTT against Olfr1386 0.366
GAGCCAUAUACCUCGUCCUTT against Mier2 -0.531
GGAUGAACCAAGCUACUGCTT against Gba2 -0.541
CCUACUGGAGUCUCCUCUUTT against Tmem116 0.36
GGUAGACCAGCUUAAGAAGTT against Gngt1 -0.0811
GGCAUUAGGAUACAUAACATT against Rpgrip1l -0.743
GGUGCACAGAUGUCUUACCTT against Sec24d -0.945
GGCAUGAAUGAGUUUAUCATT against Vps8 -1.12
GGAAAACUACUAAAAAGUCTT against Zfp938 -0.31
GCAUCCCUUCCGAGAAACATT against Bag6 0.916
GAGACAAUGCAGCAAAAUCTT against Gm839 -1.13
GGCAGACAUCACAAUGGCUTT against Hemgn -0.201
GGAUAAUUUUGGAAGCAGATT against Rheb -0.299
GGAAGACACAUUUUUCCAUTT against Serpinb9e 0.733
CGUGGCUAAACAAAGAGCUTT against Sass6 -0.841
GGGAUUCAGUAUAAAACACTT against Nup37 -1.25
GGAGCUGAUGGUUGAAUGUTT against Ehbp1 0.177
CCUCGACUUUUAUUUGGAUTT against Smg6 -0.0389
GCCCUGGAAAGGAUGUUUGTT against Hba-a1 -0.607
GGCAAUGACCUUGUAAAGATT against Tomm34 -1.56
GGAUUUCAGCGAAGUGUACTT against Mapk11 -0.395
GCCAUUUAUUGAAACUCGCTT against Becn1 -0.905
GCGGGAAUGAAGAAACACGTT against Eea1 0.801
GGAAGCUAUAUAUCAAGAATT against Tcea1 0.69
CCAGUUUGAUGGUAGACAATT against Tifa -1.38
GGGUAGAAAAGUGCAAUUUTT against Has2 0.0317
CCUAGUUGAAAAUUGGGAATT against Fuca2 0.354
GGAAGAAAAAAAAUCUCCATT against Frmd3 0.577
GGAUGAGUUGUCAUUGAUATT against Nck1 0.998
GGCUUGCUGAUUAAAGAUGTT against Strbp -0.544
GCAGUCUCACCUGAACAGATT against Eppin 0.43
GGUCCACUGAUUCUGAUAATT against Cyp4a31 1.79
